These results are taken from PubChem BioAssay AID736 (The Scripps Research Institute Molecular Screening Center, 2007).

Out of some 97,000 compounds screened, about 210 (0.22%) were called active. Shown is part of a subset that was picked to be rich in actives. Unmarked numbers belong to inactive results. Cut-off read from the data, not from the text of the source: active = inhibition above about 45%; inactive = the rest.

This experiment deals with Sphingosine 1-phosphate receptor 2 (Homo sapiens) (UniProt O95136). Nature of the experiment: blockers of S1P2 receptor signalling – cell-based, primary screen (AID 736).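 Note: CRE beta-lactamase reporter cells expressing human S1P2 stimulated with S1P; 0% = agonist at EC80 alone and 100% = agonist plus reference antagonist.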 The following applies: cell-based S1P2 antagonist assay, at 5 µM, active compounds read high.
Chain of Sphingosine 1-phosphate receptor 2 (Homo sapiens) (O95136 whole entry, looked up): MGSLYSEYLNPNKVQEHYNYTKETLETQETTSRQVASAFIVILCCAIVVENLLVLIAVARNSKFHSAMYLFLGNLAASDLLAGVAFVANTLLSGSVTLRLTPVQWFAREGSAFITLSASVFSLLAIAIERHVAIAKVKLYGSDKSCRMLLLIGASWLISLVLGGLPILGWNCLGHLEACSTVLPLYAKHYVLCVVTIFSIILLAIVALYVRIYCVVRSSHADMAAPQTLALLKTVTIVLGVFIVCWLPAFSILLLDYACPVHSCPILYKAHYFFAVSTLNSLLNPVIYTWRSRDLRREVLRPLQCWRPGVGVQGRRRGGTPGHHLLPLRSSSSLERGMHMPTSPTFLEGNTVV
As for `CC(N)C12CC3CC(CC(O)(C3)C1)C2` (centres undefined), the inhibition is -17.7%.

Regarding `CCN(CC)Cc1csc2ccc(Br)cc12`, the inhibition is -1.56%.

With `Cc1ccccc1-n1nc(C)c2cc(C(=O)NC3CC3)sc21`, the inhibition was 2.59%.

With `O=C(Nc1ccc2ccccc2c1)Nc1ccc2snnc2c1`, the inhibition is -5.16%.

Consider `CCc1ccc(C2C(C#N)=C(N)Oc3n[nH]c(CC(=O)OC)c32)cc1` (centres undefined), for which the inhibition was -30.6%.

Consider `CS(=O)(=O)N1CCN(c2ccc(C(=O)NC3C4CC5CC(C4)CC3C5)cc2[N+](=O)[O-])CC1` (centres undefined), for which the inhibition is -2.62%.

Take `COc1ccc(C(F)(F)F)cc1N/C=C\c1nnnn1-c1ccc(C)cc1`: the inhibition was -17.3%.

As for `O=C(Nc1ccn(Cc2ccccc2F)n1)c1ccc(COc2ccc(Cl)cc2Cl)o1`, the inhibition was 6.95%.

With `O=C(Nc1nnc(CCOCCOCCc2nnc(NC(=O)c3ccco3)s2)s1)c1ccco1`, the inhibition is 0.16%.

In the case of `C=C(C)C(=O)Nc1cccc(C(C)=O)c1`, the inhibition was -17.2%.

For the compound `Cc1ccc(C(=O)/C=C/c2c(C)nn(-c3ccccc3)c2Cl)cc1`, the inhibition was -1.65%.

As to `O=C(NCCCCCCNC(=O)NCc1ccco1)NCc1ccco1`, the inhibition is -14.7%.

`Cc1ccc(-c2cnc(NC(=O)CCC(=O)N(C)Cc3ccccc3)n2C)cc1`: the inhibition is 15.9%.

`CC(=O)NNc1cc(=O)c2c(=O)n(C)c(=O)n(C)c2[nH]1`: the inhibition was 22.2%.

Regarding `CCCCOC(=O)Cn1c(=O)n(CC(=O)OCCCC)c2cc(C)ccc21`, the inhibition is -1.39%.

With `O=C(CCCN1C(=O)c2cccc3cccc(c23)C1=O)N1CCN(Cc2ccc3c(c2)OCO3)CC1`, the inhibition is 13.4%.

For the compound `CCn1c(CNC(=O)c2ccccc2)nnc1SCC(=O)N1CCN(c2ccccc2)CC1`, the inhibition is 2.56%.

In the case of `CCC(C)NC(=O)CSC1=Nc2ccccc2C2=NC(CCC(=O)NCc3ccco3)C(=O)N12` (centres undefined), the inhibition is 1.95%.

For the compound `O=C(/C=C/c1ccc(Cl)cc1Cl)c1cccnc1`, the inhibition was -15.8%.

In the case of `O=C1C(Cl)=C(N2CCOCC2)C(=O)N1c1ccccc1`, the inhibition was 11.4%.

For `CC1CCN(CC(=O)c2c[nH]c3ccccc23)CC1`, the inhibition was 12.6%.

Take `Cc1cc(C)cc(OCC(=O)Nc2nc3ccc([N+](=O)[O-])cc3s2)c1`: the inhibition is 4.48%.

Regarding `Cc1ccc(CNC(=O)c2ccccc2CCc2ccccc2)cc1`, the inhibition is -23.4%.

Regarding `N=c1c2c(-c3ccccc3)c(-c3ccccc3)oc2ncn1Cc1ccco1`, the inhibition is 2.42%.

In the case of `COC(=O)CN(C(=S)Nc1ccc(Cl)cc1)C1CC(=O)N(c2ccc(OC)cc2)C1=O` (centres undefined), the inhibition was 54.6% (active).

On to `COc1ccc(Br)cc1CN1CCN(C(=O)c2cccc(OC)c2OC)CC1`, for which the inhibition was -12.2%.

Regarding `COc1ccc(Cl)cc1NC(=O)CN(C)C(=O)CNC(=O)C12CC3CC(CC(C3)C1)C2`, the inhibition is -3.56%.

On to `Cc1nc2ccccc2cc1OCc1ccc(F)cc1`, for which the inhibition was 56.8% (active).

Regarding `O=C1CCCN1CCCNc1ncnc2c1[nH]c1ccccc12`, the inhibition was 15.4%.

As for `COc1ccc(N2CCN(Cc3ccc(Br)s3)CC2)cc1`, the inhibition was -19.3%.

As for `CC1=C/C(=N\OS(=O)(=O)c2ccccc2)C=CC1=O`, the inhibition was 82.9% (active).

On to `O=C(Nc1nccs1)C1CCN(S(=O)(=O)c2ccc(Cl)c(C(F)(F)F)c2)CC1`, for which the inhibition was 13.1%.

Take `Cc1cccc(NC(=O)Cn2cc(C(=O)c3ccco3)c3ccccc32)c1`: the inhibition was 16.7%.

Consider `Cc1ccc(-c2cc(C(=O)NCC3CCCO3)c3ccccc3n2)o1` (centres undefined), for which the inhibition was 6.28%.

On to `CCOC(=O)C(C)n1cnc2sc(C)c(C)c2c1=O` (centres undefined), for which the inhibition is -21.8%.

Consider `Cc1cc(C=O)c(C)n1-c1ccc(NC2CCCCC2)c([N+](=O)[O-])c1`, for which the inhibition is 4.51%.

As for `CCCNC(=S)N1CCC(NC(=O)C23CC4CC(CC(C4)C2)C3)CC1`, the inhibition was 22.7%.

As for `CCOC(=O)c1cc2ccccc2nc1C`, the inhibition was -7.13%.

With `CCn1c(SCc2ccc(C)cc2)nnc1-c1nn(-c2ccccc2)ccc1=O`, the inhibition is 7.22%.

Regarding `CC(C)OCCCNc1ncnc2c1[nH]c1ccc(F)cc12`, the inhibition is 65.9% (active).

As for `Cc1onc(-c2ccccc2Cl)c1C(=O)OCC(=O)c1ccccc1`, the inhibition was -10%.

Consider `c1ccc(CC2CCN(c3nc4ccccc4n4cnnc34)CC2)cc1`, for which the inhibition is -5.6%.

Consider `COc1ccc(NC(=O)/C(Cl)=C(/Cl)S(=O)Cc2ccc(C)cc2)cn1` (centres undefined), for which the inhibition was 98.7% (active).

With `Cn1c(NN)nc2sc3c(c2c1=O)CCC3`, the inhibition was -7.52%.

Consider `CCOC(=O)c1ccccc1NS(=O)(=O)c1ccc(OC)cc1`, for which the inhibition is -9.6%.

For the compound `CCCSC(=S)NC1CCS(=O)(=O)C1` (centres undefined), the inhibition was 15.8%.

Consider `O=C(NCN1CCN(CCO)CC1)c1cnccn1`, for which the inhibition was 4.69%.

Take `CC(=O)c1ccc2c(c1)c1ccccc1n2CC(C)C`: the inhibition is -13.4%.

Turning to `Cc1cc(C)n2nc(C(=O)NC(C)(C)C)nc2n1`, the inhibition is -24.4%.

Regarding `CC(=O)NS(=O)(=O)c1ccc(NC(=S)NC(=O)C(C)(C)C)cc1`, the inhibition is 1.69%.

On to `CCSc1nnc(NC(=O)c2ccc(C)cc2)s1`, for which the inhibition was 0.05%.

`O=C(Nc1ccc2c(c1)OCCO2)c1ccc(Cl)c(S(=O)(=O)N2CCCCC2)c1`: the inhibition is -2.73%.

`CCOc1c(Br)cc(/C=C2\C(=O)N(CCC#N)N=C2C)cc1OC`: the inhibition was -33.3%.

For the compound `CC(C)(C)c1ccc(C(=O)CSc2ncn[nH]2)cc1`, the inhibition is 19.4%.

As for `COc1cccc(/C=N\Nc2nncc(-c3ccccc3)n2)c1`, the inhibition was 20.6%.

`O=C(Nc1cccc2ncccc12)C(Cl)(Cl)Cl`: the inhibition is 7.55%.

Turning to `CSc1nc(N(C)NC(=O)c2cccc(C)c2)c2ccccc2n1`, the inhibition is 5.9%.

Regarding `Cc1ccc(S/C(=N\S(=O)(=O)c2ccc(Cl)cc2)c2ccccc2)cc1`, the inhibition was -10.2%.

For `ONC(=Nc1ccccc1)c1ccccc1Cl`, the inhibition is -2.09%.

As to `CCn1c2ccccc2c2cc(NC(=S)N3CCOCC3)ccc21`, the inhibition is 7.28%.

Turning to `CC1CC(C)CN(CC(=O)N2c3ccccc3CCc3ccccc32)C1` (centres undefined), the inhibition is 3.76%.

For the compound `COc1ccc(C(=O)Cc2cnn(-c3ccccc3)c2)c(O)c1`, the inhibition was -22.1%.

Consider `C=CCNC(=O)c1csc(-c2ccccc2)n1`, for which the inhibition was 5.01%.

In the case of `CC(C)CCOc1ccc(C(=O)C[N+]2(C)CCOCC2)cc1`, the inhibition was 8.2%.

Consider `Cc1ccc(CN(N=Nc2nonc2N)c2nonc2N)c(C)c1`, for which the inhibition is -6.92%.

With `Fc1ccc(-n2c(Cc3ccccc3)nnc2SCc2nc(-c3ccc(Cl)cc3)no2)cc1`, the inhibition is -18.9%.

As to `O=C(Cc1ccc(-n2c(=O)c3sccc3n(Cc3ccc(F)cc3)c2=O)cc1)NCc1ccco1`, the inhibition was 14.3%.

As to `Cc1ccc(-c2nc(C)sc2CC(=O)O)cc1`, the inhibition is 10.8%.

Regarding `O=C(O)c1cccnc1NC1CCCC1`, the inhibition was -6.46%.

On to `COc1cc(N2CCCC2)c(OC)cc1/C=C(/C#N)c1cccc(Br)c1`, for which the inhibition is -9.11%.

Consider `O=C(CSc1ncn[nH]1)Nc1ccnc2ccccc12`, for which the inhibition was 2.49%.

`COC(=O)C(NC(=O)c1ccc(OC)cc1)(Nc1ncc(S(=O)(=O)c2ccc([N+](=O)[O-])cc2)s1)C(F)(F)F` (centres undefined): the inhibition is 19.9%.

Regarding `Cc1noc(COc2ccccc2OCc2onc(C)c2Cl)c1Cl`, the inhibition is -6.44%.

Regarding `COc1ccccc1NC(=O)/C=C/C(N)=O`, the inhibition is -12.8%.

In the case of `Brc1ccc(-c2nnc(-c3ccccc3)o2)o1`, the inhibition is -21.1%.

As to `c1cnc(Nc2nc(-c3ccc4ccccc4c3)cs2)nc1`, the inhibition is 10.4%.

As to `CC1CCN(C(=O)CN(c2ccc(Oc3ccccc3)cc2)S(C)(=O)=O)CC1`, the inhibition was -1.57%.

`Cc1nn(Cc2ccc(F)cc2)c(C)c1NC(=O)c1noc2c1CCc1ccccc1-2`: the inhibition was 2.56%.

On to `O=C(Cc1c(O)c2ccccc2[nH]c1=O)NCc1ccccc1`, for which the inhibition was 2.46%.

Take `CCOC(=O)C1C(=O)NCC1c1ccccc1` (centres undefined): the inhibition was -4.06%.

With `CCCCCCC(=O)Nc1nc(C)c(-c2csc(Nc3cc(Cl)ccc3OC)n2)s1`, the inhibition was 8.39%.

Turning to `CCc1ccccc1NC(=O)/C(=C/c1ccccc1)c1ccccc1`, the inhibition is 9.77%.

`O=c1cc(CN2CCN(c3cccc(Cl)c3)CC2)c2cc3c(cc2o1)CCCC3`: the inhibition was 2.36%.

Consider `O=C(NC1CCCCC1)c1ccc(CNc2c(N3CCOCC3)c(=O)c2=O)cc1`, for which the inhibition was -21.1%.

In the case of `CCC(C)NC(=O)c1ccccc1NC(=O)c1ccccc1N(C)S(C)(=O)=O` (centres undefined), the inhibition was -10.9%.

As to `COc1cccc(N2CCN(C3CC(=O)N(c4ccc(Cl)cc4)C3=O)CC2)c1` (centres undefined), the inhibition was -1.94%.

Turning to `Clc1ccc(Cl)c(Oc2ccc(Oc3nc(Cl)ccc3Cl)cc2)n1`, the inhibition was -3.25%.

For `Cc1cc2nc(SCCN3CCOCC3)[nH]c2cc1C`, the inhibition was 6.34%.

Regarding `COc1ccc(C2CC(=O)Nc3sc(=N)c4c(N)c(C#N)c(N)nc4c32)cc1OC` (centres undefined), the inhibition is -38.4%.

With `Cn1nc([N+](=O)[O-])nc1Sc1ccc(C(C)(C)C)cc1`, the inhibition was 1.08%.

As for `Cc1nn(-c2ccccc2)c(Cl)c1C(=O)Nc1ccccc1`, the inhibition was -0.13%.

On to `COc1ccc(/C=C(\NC(=O)c2ccc(OC)c(OC)c2)C(=O)NCCc2c[nH]c3ccccc23)cc1`, for which the inhibition is 8.6%.

Take `Clc1ccccc1SCc1nc2ccccc2[nH]1`: the inhibition is 11.2%.

On to `Cc1ccc(-n2nc3cc(C)c(NC(=O)c4cccnc4)cc3n2)cc1`, for which the inhibition was 3.29%.

On to `CS(=O)(=O)Nc1cccc(C2=NN(S(=O)(=O)c3ccccc3)C(c3cccs3)C2)c1` (centres undefined), for which the inhibition was 21.1%.

Consider `CC1(C)NC(=O)N(CCCCSc2ccc(Cl)cc2)C1=O`, for which the inhibition was 11.3%.

For the compound `Cc1ccc(OCc2nnc(NC(=O)OCC(C)C)s2)cc1`, the inhibition was -11.9%.

As to `CC(C)(C)n1nnnc1C(c1ccc(F)cc1)N1CCN(Cc2ccc3c(c2)OCO3)CC1` (centres undefined), the inhibition was 9.67%.

Turning to `O=c1cc(N2CCN(Cc3ccccc3)CC2)c(-c2ccccc2)n[nH]1`, the inhibition was 11.6%.

As for `COC(=O)CSc1nc(C)c2ccc(OC)cc2n1`, the inhibition is 7.81%.

Turning to `COC(=O)/C(NC(C)=O)=C(\C)c1ccc(Cl)cc1`, the inhibition is -17.7%.

`CCOC(=O)C1(S(=O)(=O)c2ccccc2)CCN(Cc2ccccc2)CC1`: the inhibition is 17%.

As for `Cc1ccc(S(=O)(=O)NCCSC(C)(C)C)cc1`, the inhibition was -2.88%.

In the case of `CC(C)(C)c1ccc(C(=O)NNC(=O)Cc2ccccc2)cc1`, the inhibition was -7.08%.

In the case of `Cc1csc(OCC(=O)Nc2ccc(C)c(C)c2)n1`, the inhibition was 6.53%.

Consider `CCNC(=S)Nc1cccc(Cl)c1C`, for which the inhibition is 13.9%.

With `COc1ccc(Nc2ncc(C(=O)N3CCN(c4ccccc4OC)CC3)c3ccccc23)cc1`, the inhibition is -4.51%.

For the compound `FC(F)(F)c1cccc(NC(=S)Nc2cccc(Cl)c2)c1`, the inhibition is -0.66%.

Regarding `Cc1ccc(/C=N/NC(=O)C2=NNC(c3ccccc3)(c3ccccc3)C2)c(O)c1`, the inhibition was -25.5%.
